PubChem BioAssay AID504651 (National Center for Advancing Translational Sciences (NCATS), 2011)
About 130 (0.036%) of roughly 360,000 compounds were called active. Shown is part of a subset that was picked to be rich in actives. A number with no mark means an inactive call. Cut-off read from the data, not from the text of the source: active = potentiation above about 30%; inactive = the rest.

What follows are compounds tested against D(1A) dopamine receptor (Homo sapiens) (UniProt P21728) (assay: Potentiators of Human D1 Dopamine Receptor: qHTS). Settings: HEK293 TREx D1 cells, calcium flux, dopamine EC20 potentiation; at 10 µM; hits give high values.
Excerpt: Dopamine receptors (DARs) are involved in the etiology and/or therapy of a number of neuropsychiatric and endocrine disorders. For instance, all receptor-based antiparkinsonian drugs work via stimulating the D1 DAR subtype whereas all FDA-approved antipsychotic agents are antagonists of this receptor. […] There are three different types of allosteric modulators that we are seeking, two of which will stimulate or augment receptor signaling, allosteric agonists and potentiators, while the third, allosteric antagonists, will attenuate receptor signaling. The present primary screening assay measures compound potentiation of an EC20 dopamine response by tracking calcium flux in a […], inducible Hek293 Trex D1 cell line.
NIH Chemical Genomics Center [NCGC]
NIH Molecular Libraries Probe Centers Network [MLPCN]
Assay Submitter (PI): David Sibley
Freshly passaged cells are plated in 1536 well black, clear bottom plates at a density of 4000 cells/well in 3 ul of complete media containing 1x tetracycline inducer. After an overnight incubation at 30 C in 5% CO2, cells are loaded with 2 ul of the no wash Calcium Assay Kit (ABD Bioquest) and incubated at room temperature for 30 to 90 minutes. A 10 cycle (1 second/cycle) baseline measurement is taken and then the FDSS online 1536 pintool delivers 23 nl of compound library (as well as dopamine controls) to the plate. The plate is measured for kinetically at 1 cycle/sec for 180 seconds and is considered to be the agonist portion of the assay (eg, compounds which activate a positive calcium response during this portion are flagged as potential agonists). Following the 180 second read, 1 ul of an EC20 of dopamine is delivered by an onboard pipette head. Measurements are taken kinetically for an additional 180 seconds.
Note: 0% is about no effect.

D(1A) dopamine receptor (Homo sapiens), sequence (P21728 whole entry, looked up): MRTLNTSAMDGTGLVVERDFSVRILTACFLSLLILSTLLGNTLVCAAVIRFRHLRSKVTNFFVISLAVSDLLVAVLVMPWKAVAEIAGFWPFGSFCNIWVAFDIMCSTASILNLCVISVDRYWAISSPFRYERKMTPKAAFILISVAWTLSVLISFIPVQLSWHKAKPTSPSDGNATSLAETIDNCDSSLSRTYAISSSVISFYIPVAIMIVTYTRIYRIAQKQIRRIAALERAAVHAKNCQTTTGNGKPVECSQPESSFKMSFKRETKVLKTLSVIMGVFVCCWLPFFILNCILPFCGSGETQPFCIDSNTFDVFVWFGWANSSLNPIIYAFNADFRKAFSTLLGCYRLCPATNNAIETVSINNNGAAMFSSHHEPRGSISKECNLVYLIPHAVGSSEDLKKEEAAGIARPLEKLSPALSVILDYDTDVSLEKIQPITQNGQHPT

SMILES | potentiation
Clc1cccc(Cl)c1Cl | -1.55%
Cc1cccc(-n2c(O)c(C=NC34CN5CN(CN(C5)C3)C4)c(=O)[nH]c2=O)c1 | -1.15%
COP(=O)(NS(=O)(=O)c1ccccc1)OC | -2.85%
CNC(=O)O/N=C(\N)Cc1csc2ccccc12 | -9.15%
O=C1C2(Cl)C3(Cl)C4(Cl)C(Cl)(Cl)C5(Cl)C3(Cl)C1(Cl)C5(Cl)C24Cl (stereo not given) | 54.8% (active)
